What all share (assay): DAPPL (digital affinity profiling via proximity ligation, sequencing); 10 mM Tris-HCl pH 7.5, 50 mM NaCl, 1 mM DTT, 4% glycerol, room temperature, 30 min; GST-TFs on glutathione beads, 16-mer random dsDNA library, 0.1% formaldehyde crosslink after washing; high values mean tight binding
In one test the target is T1, FLI1 (Homo sapiens, UniProt Q01543 1-452).
T1 sequence: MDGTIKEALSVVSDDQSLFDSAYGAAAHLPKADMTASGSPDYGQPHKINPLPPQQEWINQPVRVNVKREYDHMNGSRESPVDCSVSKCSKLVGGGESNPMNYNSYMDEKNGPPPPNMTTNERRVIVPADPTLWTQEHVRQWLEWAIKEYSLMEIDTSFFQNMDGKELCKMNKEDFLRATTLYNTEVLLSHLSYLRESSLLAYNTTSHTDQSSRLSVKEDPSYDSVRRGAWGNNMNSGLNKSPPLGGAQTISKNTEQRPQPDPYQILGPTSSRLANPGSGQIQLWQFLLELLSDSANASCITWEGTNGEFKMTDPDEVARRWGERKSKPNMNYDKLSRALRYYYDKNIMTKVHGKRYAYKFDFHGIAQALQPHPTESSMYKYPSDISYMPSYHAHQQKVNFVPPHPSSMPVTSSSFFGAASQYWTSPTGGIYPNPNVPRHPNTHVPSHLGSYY
The settings on record: protein: recombinant; tags: N-terminal GST; dsDNA, one strand shown. The essentials:
(§1)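 Pools were built from human transcription factors expressed in yeast as GST fusions, captured on glutathione beads and DNA-barcoded, along with a tag-only sample. Incubation with 200 nmole of a 16-mer random double-stranded DNA library lasted 30 min at room temperature in Tris/NaCl/DTT/glycerol buffer, and was followed by washing, 0.1% formaldehyde crosslinking, proximity ligation, PCR amplification and Illumina NextSeq500 sequencing. Binding signal is the quotient of each hexamer's read frequency for a factor and its frequency for the tag-only sample.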

Another test deals with T2, ELK1 (Homo sapiens, UniProt P19419 1-428).
T2 sequence: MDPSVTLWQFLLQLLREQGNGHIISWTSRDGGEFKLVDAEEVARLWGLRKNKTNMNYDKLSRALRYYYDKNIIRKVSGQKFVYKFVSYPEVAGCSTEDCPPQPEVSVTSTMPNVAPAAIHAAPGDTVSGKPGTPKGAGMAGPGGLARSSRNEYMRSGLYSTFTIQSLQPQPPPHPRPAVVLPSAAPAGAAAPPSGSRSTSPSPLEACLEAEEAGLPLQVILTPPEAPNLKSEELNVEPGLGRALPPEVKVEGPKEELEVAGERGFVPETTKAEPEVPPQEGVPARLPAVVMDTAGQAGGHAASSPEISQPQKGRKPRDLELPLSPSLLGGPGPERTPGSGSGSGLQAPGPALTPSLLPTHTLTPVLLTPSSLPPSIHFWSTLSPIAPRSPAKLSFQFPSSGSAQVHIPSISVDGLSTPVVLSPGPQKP
Conditions: protein: recombinant; tags: N-terminal GST; dsDNA, one strand shown. The essentials: as §1

In a further test the target is T3, GABPA (Homo sapiens, UniProt Q06546 1-454).
T3 sequence: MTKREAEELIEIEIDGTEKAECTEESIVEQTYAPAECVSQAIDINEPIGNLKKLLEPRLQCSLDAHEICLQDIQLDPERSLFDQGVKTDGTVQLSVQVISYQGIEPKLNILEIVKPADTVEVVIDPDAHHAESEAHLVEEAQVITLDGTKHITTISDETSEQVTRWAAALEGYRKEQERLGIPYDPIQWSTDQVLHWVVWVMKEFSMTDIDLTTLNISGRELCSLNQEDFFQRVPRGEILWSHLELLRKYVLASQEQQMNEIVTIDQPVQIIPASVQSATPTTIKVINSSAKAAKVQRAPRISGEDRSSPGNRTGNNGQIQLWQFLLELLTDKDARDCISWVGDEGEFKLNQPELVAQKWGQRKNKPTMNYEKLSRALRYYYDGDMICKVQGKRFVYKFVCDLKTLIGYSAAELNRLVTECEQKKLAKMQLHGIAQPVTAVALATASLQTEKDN
Conditions: protein: recombinant; tags: N-terminal GST; dsDNA, one strand shown. The essentials:
as §1

Another test concerns the target T4, ERG (Homo sapiens, UniProt P11308 1-479).
T4 sequence: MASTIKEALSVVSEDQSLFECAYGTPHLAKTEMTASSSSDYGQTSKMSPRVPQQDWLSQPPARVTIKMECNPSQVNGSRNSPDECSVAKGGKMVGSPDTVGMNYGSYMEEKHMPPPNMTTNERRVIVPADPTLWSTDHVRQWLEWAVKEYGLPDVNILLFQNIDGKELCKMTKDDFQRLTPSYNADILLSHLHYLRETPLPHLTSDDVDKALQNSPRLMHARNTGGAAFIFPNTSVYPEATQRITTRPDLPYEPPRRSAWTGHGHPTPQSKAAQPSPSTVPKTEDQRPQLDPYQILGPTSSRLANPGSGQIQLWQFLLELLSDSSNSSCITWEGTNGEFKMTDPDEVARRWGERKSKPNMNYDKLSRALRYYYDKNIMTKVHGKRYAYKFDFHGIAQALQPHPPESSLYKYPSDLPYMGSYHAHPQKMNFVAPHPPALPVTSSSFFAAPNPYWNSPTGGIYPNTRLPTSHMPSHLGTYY
The settings on record: protein: recombinant; tags: N-terminal GST; dsDNA, one strand shown. The essentials: as §1

The target in another test is ELF1 (Homo sapiens, UniProt P32519 1-619). The settings on record: protein: recombinant; tags: N-terminal GST; dsDNA, one strand shown. The essentials:
as §1

A further test concerns the target T5, EHF (Homo sapiens, UniProt Q9NZC4 1-300).
T5 sequence: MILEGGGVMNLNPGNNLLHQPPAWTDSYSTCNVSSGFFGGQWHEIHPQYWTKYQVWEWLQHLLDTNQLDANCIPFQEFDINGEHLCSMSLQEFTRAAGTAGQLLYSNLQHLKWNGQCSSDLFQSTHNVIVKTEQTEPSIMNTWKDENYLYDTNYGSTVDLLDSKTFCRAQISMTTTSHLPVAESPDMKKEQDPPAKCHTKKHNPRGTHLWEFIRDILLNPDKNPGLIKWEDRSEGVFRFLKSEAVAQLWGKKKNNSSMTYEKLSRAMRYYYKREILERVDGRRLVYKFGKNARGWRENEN
The settings on record: protein: recombinant; tags: N-terminal GST; dsDNA, one strand shown. The essentials: as §1

The next test deals with SPI1 (Homo sapiens, UniProt P17947 1-270). Conditions: protein: recombinant; tags: N-terminal GST; dsDNA, one strand shown. The essentials:
as §1

In a further test the target is SPIB (Homo sapiens, UniProt Q01892 1-262). Conditions: protein: recombinant; tags: N-terminal GST; dsDNA, one strand shown. The essentials: as §1
Sequence of SPIB (Q01892 whole entry): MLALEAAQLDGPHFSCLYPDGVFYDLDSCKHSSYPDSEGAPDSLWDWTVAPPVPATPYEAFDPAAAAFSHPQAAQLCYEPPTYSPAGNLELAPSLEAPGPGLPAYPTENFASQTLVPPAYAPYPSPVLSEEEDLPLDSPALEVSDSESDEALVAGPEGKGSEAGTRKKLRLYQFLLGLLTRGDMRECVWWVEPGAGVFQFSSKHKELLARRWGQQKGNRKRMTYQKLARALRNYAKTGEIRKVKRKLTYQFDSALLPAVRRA
For the next test, the target named is T6, ELK3 (Homo sapiens, UniProt P41970 1-407).
T6 sequence: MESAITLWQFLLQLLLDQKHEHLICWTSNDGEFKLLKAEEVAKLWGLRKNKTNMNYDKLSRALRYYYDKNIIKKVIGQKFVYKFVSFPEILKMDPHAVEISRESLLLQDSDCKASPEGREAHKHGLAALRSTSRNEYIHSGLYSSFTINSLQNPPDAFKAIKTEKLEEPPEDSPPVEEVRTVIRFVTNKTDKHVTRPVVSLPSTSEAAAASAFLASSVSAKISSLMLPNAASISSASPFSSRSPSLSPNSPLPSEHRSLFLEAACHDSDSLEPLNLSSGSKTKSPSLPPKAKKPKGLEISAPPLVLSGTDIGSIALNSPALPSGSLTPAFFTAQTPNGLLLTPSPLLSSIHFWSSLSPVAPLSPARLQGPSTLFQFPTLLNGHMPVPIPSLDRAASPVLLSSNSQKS
The settings on record: protein: recombinant; tags: N-terminal GST; dsDNA, one strand shown. The essentials:
as §1

In a further test the target is T7, FEV (Homo sapiens, UniProt Q99581 1-238).
T7 sequence: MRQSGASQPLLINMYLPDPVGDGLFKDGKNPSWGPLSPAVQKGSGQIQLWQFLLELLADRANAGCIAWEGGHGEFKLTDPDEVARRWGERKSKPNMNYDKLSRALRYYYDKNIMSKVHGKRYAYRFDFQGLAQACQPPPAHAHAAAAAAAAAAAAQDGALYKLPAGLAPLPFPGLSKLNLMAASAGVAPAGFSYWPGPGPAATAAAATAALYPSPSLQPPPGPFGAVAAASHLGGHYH
Conditions: protein: recombinant; tags: N-terminal GST; dsDNA, one strand shown. The essentials:
as §1

Another test concerns the target ETV5 (Homo sapiens, UniProt P41161 1-510). The settings on record: protein: recombinant; tags: N-terminal GST; dsDNA, one strand shown. The essentials:
as §1

The next test has as its target HSF1 (Homo sapiens, UniProt Q00613 1-529). The settings on record: protein: recombinant; tags: N-terminal GST; chain copies: 3; dsDNA, one strand shown. The essentials: as §1
A further test deals with T8, SPIC (Homo sapiens, UniProt Q8N5J4 1-248).
T8 sequence: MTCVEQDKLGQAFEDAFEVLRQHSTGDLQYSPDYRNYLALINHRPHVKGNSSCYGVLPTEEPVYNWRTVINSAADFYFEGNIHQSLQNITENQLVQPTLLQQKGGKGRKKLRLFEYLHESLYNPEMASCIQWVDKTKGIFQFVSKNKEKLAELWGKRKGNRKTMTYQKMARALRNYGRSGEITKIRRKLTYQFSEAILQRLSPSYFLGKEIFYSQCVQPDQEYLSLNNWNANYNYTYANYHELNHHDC
The settings on record: protein: recombinant; tags: N-terminal GST; dsDNA, one strand shown. The essentials: as §1

A further test has as its target ELF4 (Homo sapiens, UniProt Q99607 1-663). Conditions: protein: recombinant; tags: N-terminal GST; dsDNA, one strand shown. The essentials:
as §1

The next test addresses T9, ELK4 (Homo sapiens, UniProt P28324-2 1-405).
T9 sequence: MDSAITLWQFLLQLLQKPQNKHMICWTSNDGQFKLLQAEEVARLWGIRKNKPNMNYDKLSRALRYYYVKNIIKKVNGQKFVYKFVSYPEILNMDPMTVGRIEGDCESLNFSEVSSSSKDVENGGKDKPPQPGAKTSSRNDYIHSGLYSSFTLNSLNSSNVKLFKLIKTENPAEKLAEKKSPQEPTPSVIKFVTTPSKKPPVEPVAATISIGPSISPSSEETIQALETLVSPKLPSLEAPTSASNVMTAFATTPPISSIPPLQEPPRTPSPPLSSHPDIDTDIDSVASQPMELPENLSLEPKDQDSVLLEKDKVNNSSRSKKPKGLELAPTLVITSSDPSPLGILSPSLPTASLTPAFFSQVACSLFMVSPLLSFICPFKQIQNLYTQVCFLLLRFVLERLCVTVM
The settings on record: protein: recombinant; tags: N-terminal GST; dsDNA, one strand shown. The essentials: as §1

The next test deals with T10, ETV2 (Homo sapiens, UniProt O00321 1-342).
T10 sequence: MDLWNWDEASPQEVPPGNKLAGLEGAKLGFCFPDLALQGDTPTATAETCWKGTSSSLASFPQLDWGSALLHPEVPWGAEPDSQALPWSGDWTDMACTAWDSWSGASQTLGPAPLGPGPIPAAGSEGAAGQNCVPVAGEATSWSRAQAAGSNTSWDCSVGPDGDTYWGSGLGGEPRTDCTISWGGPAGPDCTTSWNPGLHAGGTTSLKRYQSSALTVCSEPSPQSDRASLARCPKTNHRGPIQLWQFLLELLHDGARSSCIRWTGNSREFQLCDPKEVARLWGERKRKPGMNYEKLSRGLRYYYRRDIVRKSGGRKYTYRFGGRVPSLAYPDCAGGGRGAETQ
The settings on record: protein: recombinant; tags: N-terminal GST; dsDNA, one strand shown. The essentials:
as §1

The target of a further test is T11, ELF3 (Homo sapiens, UniProt P78545 1-371).
T11 sequence: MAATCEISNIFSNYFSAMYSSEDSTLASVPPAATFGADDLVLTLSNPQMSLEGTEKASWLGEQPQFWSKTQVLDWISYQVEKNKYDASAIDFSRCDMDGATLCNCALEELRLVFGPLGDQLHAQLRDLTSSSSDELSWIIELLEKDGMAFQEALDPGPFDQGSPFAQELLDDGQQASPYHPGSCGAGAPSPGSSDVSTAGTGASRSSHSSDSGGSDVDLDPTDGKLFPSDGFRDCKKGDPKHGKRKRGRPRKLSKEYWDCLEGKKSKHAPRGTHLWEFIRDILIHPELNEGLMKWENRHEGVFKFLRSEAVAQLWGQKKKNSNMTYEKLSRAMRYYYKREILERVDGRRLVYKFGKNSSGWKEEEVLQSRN
Conditions: protein: recombinant; tags: N-terminal GST; dsDNA, one strand shown. The essentials:
as §1

For a further test, the target named is CRX (Homo sapiens, UniProt O43186 1-299). The settings on record: protein: recombinant; tags: N-terminal GST; dsDNA, one strand shown. The essentials:
as §1

Another test deals with ETV1 (Homo sapiens, UniProt P50549 1-477). The settings on record: protein: recombinant; tags: N-terminal GST; dsDNA, one strand shown. The essentials:
as §1

Sequence of ETV5 (P41161 whole entry): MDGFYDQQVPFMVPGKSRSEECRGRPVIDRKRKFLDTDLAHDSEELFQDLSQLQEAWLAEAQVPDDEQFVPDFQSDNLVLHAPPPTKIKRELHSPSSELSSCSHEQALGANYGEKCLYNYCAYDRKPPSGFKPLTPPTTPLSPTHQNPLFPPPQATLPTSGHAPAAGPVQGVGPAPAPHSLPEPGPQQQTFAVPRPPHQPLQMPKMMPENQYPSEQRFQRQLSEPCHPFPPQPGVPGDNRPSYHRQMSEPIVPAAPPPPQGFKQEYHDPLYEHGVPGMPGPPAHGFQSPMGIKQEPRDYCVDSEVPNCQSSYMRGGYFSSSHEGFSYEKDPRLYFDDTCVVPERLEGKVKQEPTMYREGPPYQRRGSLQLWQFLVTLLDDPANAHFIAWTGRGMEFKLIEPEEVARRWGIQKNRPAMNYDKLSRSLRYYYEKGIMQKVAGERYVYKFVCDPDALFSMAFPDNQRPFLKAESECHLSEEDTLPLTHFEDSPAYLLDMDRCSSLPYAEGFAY
Sequence of ELF4 (Q99607 whole entry): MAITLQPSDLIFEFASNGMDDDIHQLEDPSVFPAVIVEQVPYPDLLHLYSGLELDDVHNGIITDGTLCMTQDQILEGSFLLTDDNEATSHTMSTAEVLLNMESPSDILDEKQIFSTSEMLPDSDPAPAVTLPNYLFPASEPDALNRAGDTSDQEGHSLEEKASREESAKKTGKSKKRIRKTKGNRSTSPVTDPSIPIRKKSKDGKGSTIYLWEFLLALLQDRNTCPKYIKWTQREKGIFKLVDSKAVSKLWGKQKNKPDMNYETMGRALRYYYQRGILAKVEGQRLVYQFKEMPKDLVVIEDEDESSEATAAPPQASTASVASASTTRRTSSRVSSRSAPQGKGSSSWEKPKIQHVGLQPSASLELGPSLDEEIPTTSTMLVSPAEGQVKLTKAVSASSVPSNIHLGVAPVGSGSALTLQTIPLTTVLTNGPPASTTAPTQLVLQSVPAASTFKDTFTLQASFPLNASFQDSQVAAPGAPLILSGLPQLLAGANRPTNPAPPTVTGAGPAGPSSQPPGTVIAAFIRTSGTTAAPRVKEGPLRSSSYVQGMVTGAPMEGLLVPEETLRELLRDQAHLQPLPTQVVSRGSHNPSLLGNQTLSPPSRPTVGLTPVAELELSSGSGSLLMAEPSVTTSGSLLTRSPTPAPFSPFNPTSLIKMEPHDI
Sequence of ELF1 (P32519 whole entry): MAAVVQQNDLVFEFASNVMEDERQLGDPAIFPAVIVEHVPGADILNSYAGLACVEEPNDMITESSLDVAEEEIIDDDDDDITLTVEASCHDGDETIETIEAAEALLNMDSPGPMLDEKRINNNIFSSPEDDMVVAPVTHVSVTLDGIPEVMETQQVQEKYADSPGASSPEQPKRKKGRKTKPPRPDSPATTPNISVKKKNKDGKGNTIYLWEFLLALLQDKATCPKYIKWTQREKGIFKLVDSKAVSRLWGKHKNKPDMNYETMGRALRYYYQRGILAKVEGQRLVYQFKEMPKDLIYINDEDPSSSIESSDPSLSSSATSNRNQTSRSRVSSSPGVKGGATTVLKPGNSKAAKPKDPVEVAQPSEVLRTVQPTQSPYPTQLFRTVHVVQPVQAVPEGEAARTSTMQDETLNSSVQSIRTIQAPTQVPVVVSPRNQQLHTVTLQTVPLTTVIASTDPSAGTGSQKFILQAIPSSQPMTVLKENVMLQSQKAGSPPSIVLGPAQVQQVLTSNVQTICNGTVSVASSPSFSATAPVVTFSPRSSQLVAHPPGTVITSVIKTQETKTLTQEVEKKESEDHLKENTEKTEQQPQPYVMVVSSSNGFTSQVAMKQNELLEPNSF
Sequence of CRX (O43186 whole entry): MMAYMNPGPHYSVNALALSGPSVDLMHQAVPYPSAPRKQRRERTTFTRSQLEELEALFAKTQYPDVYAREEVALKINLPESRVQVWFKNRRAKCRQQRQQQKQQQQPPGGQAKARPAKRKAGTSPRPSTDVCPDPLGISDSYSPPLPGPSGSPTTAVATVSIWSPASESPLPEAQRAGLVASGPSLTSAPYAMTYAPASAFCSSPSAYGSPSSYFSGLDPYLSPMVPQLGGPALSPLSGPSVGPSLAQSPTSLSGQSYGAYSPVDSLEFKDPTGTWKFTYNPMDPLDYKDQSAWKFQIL
Sequence of HSF1 (Q00613 whole entry): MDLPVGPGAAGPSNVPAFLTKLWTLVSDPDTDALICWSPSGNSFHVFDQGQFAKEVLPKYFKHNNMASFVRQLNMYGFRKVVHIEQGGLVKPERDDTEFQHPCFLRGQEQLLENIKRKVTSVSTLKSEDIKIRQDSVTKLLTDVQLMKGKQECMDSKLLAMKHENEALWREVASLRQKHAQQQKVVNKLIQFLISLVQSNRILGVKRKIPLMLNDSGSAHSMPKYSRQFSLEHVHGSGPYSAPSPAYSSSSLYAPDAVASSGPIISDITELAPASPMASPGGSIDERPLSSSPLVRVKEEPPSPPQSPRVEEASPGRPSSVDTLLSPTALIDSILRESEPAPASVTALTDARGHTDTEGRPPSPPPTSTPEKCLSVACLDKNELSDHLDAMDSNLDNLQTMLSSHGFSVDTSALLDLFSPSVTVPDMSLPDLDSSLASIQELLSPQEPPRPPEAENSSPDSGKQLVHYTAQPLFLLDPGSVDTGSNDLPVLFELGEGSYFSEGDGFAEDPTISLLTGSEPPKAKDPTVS
Sequence of ETV1 (P50549 whole entry): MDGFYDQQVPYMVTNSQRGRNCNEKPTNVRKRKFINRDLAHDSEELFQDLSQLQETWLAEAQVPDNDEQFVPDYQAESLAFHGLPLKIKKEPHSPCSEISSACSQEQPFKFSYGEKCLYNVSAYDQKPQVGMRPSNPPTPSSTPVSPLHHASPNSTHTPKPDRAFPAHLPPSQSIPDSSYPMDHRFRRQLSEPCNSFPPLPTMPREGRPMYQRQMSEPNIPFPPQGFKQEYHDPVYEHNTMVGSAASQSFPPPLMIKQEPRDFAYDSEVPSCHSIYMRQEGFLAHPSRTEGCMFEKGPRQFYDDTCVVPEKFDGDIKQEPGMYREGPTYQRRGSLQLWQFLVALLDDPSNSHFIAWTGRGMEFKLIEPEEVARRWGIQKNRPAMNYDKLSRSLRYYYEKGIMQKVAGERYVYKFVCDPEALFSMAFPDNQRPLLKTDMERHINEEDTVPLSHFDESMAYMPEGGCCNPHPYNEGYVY

On to TCTACA, for which the binding signal with FLI1 was 1.12 fold enrichment (6-mer frequency, TF over GST control); in the test with ELK1, 1.17 fold enrichment (6-mer frequency, TF over GST control); with GABPA, 1.19 fold enrichment (6-mer frequency, TF over GST control); with ERG it was 1.23 fold enrichment (6-mer frequency, TF over GST control); with ELF1, 1.28 fold enrichment (6-mer frequency, TF over GST control); in the test with EHF it was 1.25 fold enrichment (6-mer frequency, TF over GST control). The binding signal in the test with SPI1 is 1.14 fold enrichment (6-mer frequency, TF over GST control); in the test with SPIB, 1.18 fold enrichment (6-mer frequency, TF over GST control); with ELK3 it was 1.23 fold enrichment (6-mer frequency, TF over GST control); with FEV it was 1.2 fold enrichment (6-mer frequency, TF over GST control); with ETV5, 1.18 fold enrichment (6-mer frequency, TF over GST control); in the test with HSF1 it was 1.39 fold enrichment (6-mer frequency, TF over GST control). Further, the binding signal was 1.44 fold enrichment (6-mer frequency, TF over GST control) in the test with SPIC; 1.15 fold enrichment (6-mer frequency, TF over GST control) with ELF4; 1.17 fold enrichment (6-mer frequency, TF over GST control) with ELK4; 1.18 fold enrichment (6-mer frequency, TF over GST control) with ETV2; 1.22 fold enrichment (6-mer frequency, TF over GST control) in the test with ELF3; 1.17 fold enrichment (6-mer frequency, TF over GST control) with CRX. Moreover, in the test with ETV1, the binding signal was 1.16 fold enrichment (6-mer frequency, TF over GST control).

Source of the values: article PMC7862700, “An all-to-all approach to the identification of sequence-specific readers for epigenetic DNA modifications on cytosine”.
